The values below come from PubChem BioAssay (NCATS).

The target of test [1] is Lysosomal acid glucosylceramidase (Homo sapiens) (UniProt P04062). Description: Glucocerebrosidase-p2 (AID 348; in the data active = potency below about 10 µM; also: potency is read from the fitted curve at half-maximal effect). The conditions noted are these: purified GBA, blue fluorogenic substrate, 40 min. The essentials: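 Normal human glucocerebrosidase (0.2 nM) with blue fluorogenic substrate (80 uM final) in citrate/phosphate pH 5.9 with 10mM sodium taurocholate, 0.01% tween-20; 40 min RT, NaOH/glycine stop; fluorescence Ex 365/Em 440; AC50 from a titration from 0.6 nM upwards.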

Test [2] addresses Cytochrome P450 1A2 (Homo sapiens) (UniProt P05177). Description: p450-cyp1a2 (AID 410; calls by dose curve; also: potency is read from the fitted curve at half-maximal effect;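 as to activity change, negative = inhibition: -100% = full effect of reference inhibitor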). The conditions noted are these: recombinant CYP1A2, luciferin-ME demethylation, luminescence; series mostly up to 57 µM. The essentials: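 Luminescent demethylation readout: Luciferin-ME (100uM, equal to Km) turned over by 20nM CYP1A2 for 60 min at room temperature after NADPH regeneration addition, following 10 min compound preincubation. Normalization used 57 uM furafylline as full inhibition.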

Test [3] in a line: Stat Signaling Pathway (AID 446).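 Also: ME-180 cervical cancer cells given 40 pM IL-6 alongside compound; SIE-controlled beta-lactamase reporter measured as 460/530 nm FRET emission ratio; % is scaled to controls: 0 for no effect and ±100 for the full control effect.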 The conditions noted are these: ME-180 SIE beta-lactamase reporter, IL-6 stimulated, 5 h. The gist of the method: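 Compound effects on IL-6-induced STAT reporter activity were measured in ME-180 cells. After overnight culture, cells were co-treated with 40 pM IL-6 for 5 hrs before beta-lactamase substrate loading at room temperature.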
Test [4] has as its target Glucocorticoid receptor (Homo sapiens) (UniProt P04150). In words: GR-GFP Redistribution (AID 450;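 active = compounds whose dose series gives a full or clear partial fitted curve of increased nuclear translocation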; also: potency is read from the fitted curve at half-maximal effect). The conditions noted are these: U2OS GR-GFP nuclear translocation, laser cytometry, 2 h.
Test [5] has the same target. In words: GR-EFC Redistribution (AID 451; calls by dose curve; also: potency is read from the fitted curve at half-maximal effect). The note with it: CHO-K1 GR-EFC translocation, beta-gal luminescence, 2 h. The gist of the method: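 Translocation of GR-ED fusion to nuclear EA restores b-gal, read by luminescence after 1 h room-temperature detection. Engineered CHO-K1 biosensor cells, 1,000/well, exposed 2 h at 37 C to titrations up to 46 uM final.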
The target in test [6] is Mitogen-activated protein kinase 10 (Mus musculus) (UniProt Q61831). Description: JNK3 AlphaScreen Assay (AID 530).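 Also: kinase came from lysate of stimulated human HepG2 cells; signal reports phosphorylation of biotinylated GST-cJun 1-79 at Ser73 with 10 µM ATP; % is scaled to controls: 0 for no effect and ±100 for the full control effect.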 The note with it: JNK3 lysate, c-Jun phosphorylation; series mostly up to 57.1 µM. The essentials:
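qHTS titrations with 15 min compound pre-incubation before adding ATP (10 uM final). Read-out: AlphaScreen of Ser73-phosphorylated biotin-GST-cJun using HepG2 lysate JNK3 activated by IL-1β and TNFα.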

For test [7], the target named is Cytochrome P450 3A4 (Homo sapiens) (UniProt P08684). In words: qHTS Assay for Inhibitors and Substrates of Cytochrome P450 3A4 (AID 884; active = well fitted curve in the direction sought with a large enough effect; an effect the other way counts as inactive or inconclusive; also: potency is read from the fitted curve at half-maximal effect; nearly all actives have a fitted effect of over 50% in size). The conditions noted are these: recombinant CYP3A4, Luciferin-PPXE luminescence; series mostly up to 57.1 µM. The gist of the method: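 Luminescent readout of luciferin produced by CYP3A4 (20 nM) dealkylation of Luciferin-PPXE, 25 uM (its KM). NADPH-driven reaction ran 60 min at RT after 10 min compound preincubation; data scaled to 57 uM ketoconazole as 100% inhibition.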

The target is the same in test [8]. In words: qHTS Assay for Activators of Cytochrome P450 3A4 (AID 885; active = well fitted curve in the direction sought with a large enough effect; an effect the other way counts as inactive or inconclusive; also: nearly all actives have a fitted effect of over 65% in size). The note with it: recombinant CYP3A4, Luciferin-PPXE luminescence, 60 min; series mostly up to 57.1 µM. The essentials:
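CYP3A4 activity: Luciferin-PPXE O-dealkylation, 25uM substrate, 200mM KPO4, RT throughout. Read-out is luciferase luminescence; higher values reflect activation.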

The target of test [9] is Cytochrome P450 2D6 (Homo sapiens) (UniProt P10635). Description: qHTS Assay for Inhibitors and Substrates of Cytochrome P450 2D6 (AID 891; active = well fitted curve in the direction sought with a large enough effect; an effect the other way counts as inactive or inconclusive; also: potency is read from the fitted curve at half-maximal effect; nearly all actives have a fitted effect of over 60% in size). The note with it: recombinant CYP2D6, luciferin-ME EGE luminescence; series mostly up to 57.1 µM. The gist of the method:
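Luminescent read-out of luciferin formed by 5 nM human CYP2D6 demethylating 30 uM Luciferin-ME EGE (Km level) over 60 min at room temperature after NADPH regeneration addition. Data normalized to full inhibition by 1.43 uM quinidine.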

Test [10] in a line: Confirmation and Secondary Assay for Modulators of Hemoglobin Beta Chain Splicing at IVS2 654 locus (AID 910; active = well fitted curve in the direction sought with a large enough effect; an effect the other way counts as inactive or inconclusive;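 also: HeLa cells stably carrying EGFP split by mutant beta-globin IVS2-654 intron; per-well total GFP intensity by laser scanning cytometry after 2-day treatment; % of control where 0% means no effect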). The conditions noted are these: HeLa EGFP-654 splicing reporter, GFP fluorescence, 48 h; series mostly up to 38.3 µM. The essentials:
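Readout: per-well total peak green fluorescence (488 nm ex, 500–520 nm em) from objects 5–250 µm, reflecting correct splicing of an EGFP-654 reporter. Compounds were applied for 2 days at 37 °C to overnight-plated HeLa EGFP-654 cells; controls were DMSO and 500 nM IVS2-654 PNA.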

Test [11] in a line: Confirmation and Secondary Assay for Modulators of Hemoglobin Beta Chain Splicing at IVS2 705 locus (AID 930; active = well fitted curve in the direction sought with a large enough effect; an effect the other way counts as inactive or inconclusive;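 also: HeLa cells stably expressing the EGFP-705 splicing reporter; % of control where 0% means no effect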). The conditions noted are these: HeLa EGFP-705 splicing reporter, GFP fluorescence, 48 h; series mostly up to 38.3 µM. The gist of the method: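 Assay measures total GFP intensity per well in HeLa EGFP-705 cells after 2 days with compound; mis-splicing normally truncates EGFP, so fluorescence indicates corrected splicing.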

Test [12] is described as follows: qHTS Assay for Lipid Storage Modulators (AID 1519; calls by dose curve). The conditions noted are these: Drosophila S3 cells, BODIPY lipid droplet/cell ratio, laser cytometry, cells loaded with oleic acid. The essentials: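 Cells seeded at 5,000 per well were treated with compounds over a concentration series and loaded with oleic acid (400 uM, as added). Lipid droplet fluorescence (488 nm excitation, 500-530 nm channel) was read by laser-scanning cytometry and normalized to 20 uM Triacsin C.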

The nature of test [13]: AP1 Signaling Pathway (AID 357).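 Also: ME-180 reporter cells stimulated with EGF at its EC50 level; % is scaled to controls: 0 for no effect and ±100 for the full control effect.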 The note with it: ME-180 (cervical carcinoma) AP-1-bla reporter, EGF-induced, beta-lactamase ratio, 5 h. The essentials:
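A ratiometric CCF4 readout (405 nm excitation; 460 and 530 nm emission) quantified AP-1-driven beta-lactamase in ME-180 cells after 5 h with compound and EC50 EGF; AC50 values were derived for activators and inhibitors.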

A short description of test [14]: NFAT Signaling Pathway (AID 444).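 Also: carbachol stimulus at about its EC50 of 1 µM final; % is scaled to controls: 0 for no effect and ±100 for the full control effect.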 The conditions noted are these: Jurkat NFAT-bla M1, carbachol, beta-lactamase ratio, 5 h. The gist of the method:
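Read-out: CCF4 FRET ratio (460 nm/530 nm) after 1 h RT dye loading, used for %activity and AC50 from titration series. Cells: Jurkat NFAT-β-lactamase/M1 line, treated with compound plus 1 uM carbachol for 5 h, 37 °C.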

Test [15] concerns the target 3',5'-cyclic-AMP phosphodiesterase 4B (Homo sapiens) (UniProt Q07343). Description: qHTS Assay for Inhibitors of PDE-IV (AID 607; active = well fitted activation curve with a large enough effect in the main read-out, with a control signal flat, not every such curve was filed as active; also: % of control where 0% means no effect). The note with it: HEK293 ACTOne CNG channel cells, membrane potential fluorescence; series mostly up to 22.9 µM. The essentials: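 ACTOne HEK293 cells carry a modified cAMP-gated CNG channel and express endogenous PDE4; plated 1000 cells/well, compounds up to 22.9 uM final. Membrane-potential dye fluorescence (ex 535/em 590) was read; parental cells received 10 uM forskolin + 100 uM RO 20-1724.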

Test [16] deals with Ubiquitin carboxyl-terminal hydrolase 1 (Homo sapiens) (UniProt O94782). Description: Inhibitors of USP1/UAF1: Pilot qHTS (AID 504865; active = well fitted curve in the direction sought with a large enough effect; an effect the other way counts as inactive or inconclusive; also: nearly all actives have a fitted effect of over 35% in size; also: potency is read from the fitted curve at half-maximal effect). The note with it: purified USP1/UAF1, Ub-rhodamine cleavage fluorescence; series mostly up to 54.9 µM. The gist of the method:
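1nM USP1/UAF1 + cpd, 15 min RT; start w/ Ub-Rho 150nM final; kinetic FL 480/540 nm, 6 reads q60 s. Buffer 50mM HEPES pH 7.8, 0.5mM EDTA, 1mM TCEP, 0.01% Tween-20, 0.1 mg/ml BSA.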

In test [17] the target is Guanine nucleotide-binding protein G(i) subunit alpha-1 (Homo sapiens) (UniProt P63096). In words: qHTS Assay for Inhibitors of RGS12 GoLoco Motif Activity (Green Fluorophore) (AID 879; active = well fitted curve in the direction sought with a large enough effect; an effect the other way counts as inactive or inconclusive;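 also: 0% = labeled peptide with Gαi1 and full inhibition = labeled peptide alone without protein; negative values mean loss of peptide binding seen as reduced polarization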). The conditions noted are these: Galphai1/FITC-RGS12 GoLoco peptide, fluorescence polarization; series mostly up to 57.1 µM. The essentials:
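A drop in FITC polarization marked displacement of the FITC-tagged RGS12 GoLoco peptide (10 nM) from Gαi1 (50 nM). Compounds were incubated 10 min at room temperature in Tris pH 7.5 buffer containing 150 mM NaCl, 0.1 mM GDP and 0.05% NP40; unlabeled peptide titration served as control.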

Test [18] is described as follows: qHTS profiling for inhibitors of Plasmodium falciparum proliferation (AID 504749; active = well fitted curve in the direction sought with a large enough effect; an effect the other way counts as inactive or inconclusive;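 also: 0% = DMSO vehicle and full inhibition = artemisinin control; nearly all actives have a fitted effect of over 60% in size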). The note with it: P. falciparum in erythrocytes, SYBR Green DNA, 72 h, at 28.7 µM (top of the series). The gist of the method: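 SYBR Green fluorescence of parasite DNA, read after lysis and overnight dark incubation, measured growth over 72 h in erythrocyte culture at 0.3% parasitemia and 2.5% hematocrit. Data normalised to DMSO and 0.29 uM artemisinin, with plate-drift correction.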

Setting [19] is: at 7.69 µM (top of the series) unless noted.
The mark [20] stands for this setting: measured here: cell count channel max response.
The mark [21] stands for this setting: measured here: lipid channel max response.

Several values for one entry are separate records, joined by “and”; a condition that tells them apart may be missing. Equal entries are not always repeated. Records with an inconclusive call do not appear. Activity calls are given as the source filed them. Unless noted, calls follow the shape of the dose curve; as a rule, active = well fitted curve in either direction with a large enough effect (not every such curve was filed as active); inconclusive = small, poorly fitted or top-dose-only effect, or another doubt; inactive = flat fitted curve, though single readings scatter.

Sequence of Lysosomal acid glucosylceramidase (Homo sapiens) (P04062 whole entry, looked up): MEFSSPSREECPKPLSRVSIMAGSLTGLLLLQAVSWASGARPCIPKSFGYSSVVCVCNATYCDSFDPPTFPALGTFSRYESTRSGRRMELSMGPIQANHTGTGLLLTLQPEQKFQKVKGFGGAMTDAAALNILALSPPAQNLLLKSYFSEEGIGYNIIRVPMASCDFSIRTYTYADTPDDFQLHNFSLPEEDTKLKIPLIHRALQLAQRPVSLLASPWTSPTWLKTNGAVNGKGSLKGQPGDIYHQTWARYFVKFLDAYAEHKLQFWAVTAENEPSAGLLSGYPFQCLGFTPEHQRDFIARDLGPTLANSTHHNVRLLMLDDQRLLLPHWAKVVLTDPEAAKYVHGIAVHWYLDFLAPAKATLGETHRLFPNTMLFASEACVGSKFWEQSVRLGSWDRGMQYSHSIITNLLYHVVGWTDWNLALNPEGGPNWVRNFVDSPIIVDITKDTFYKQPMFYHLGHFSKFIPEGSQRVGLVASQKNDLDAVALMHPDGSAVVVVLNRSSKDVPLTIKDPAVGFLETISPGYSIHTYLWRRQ
Sequence of Cytochrome P450 1A2 (Homo sapiens) (P05177 whole entry, looked up): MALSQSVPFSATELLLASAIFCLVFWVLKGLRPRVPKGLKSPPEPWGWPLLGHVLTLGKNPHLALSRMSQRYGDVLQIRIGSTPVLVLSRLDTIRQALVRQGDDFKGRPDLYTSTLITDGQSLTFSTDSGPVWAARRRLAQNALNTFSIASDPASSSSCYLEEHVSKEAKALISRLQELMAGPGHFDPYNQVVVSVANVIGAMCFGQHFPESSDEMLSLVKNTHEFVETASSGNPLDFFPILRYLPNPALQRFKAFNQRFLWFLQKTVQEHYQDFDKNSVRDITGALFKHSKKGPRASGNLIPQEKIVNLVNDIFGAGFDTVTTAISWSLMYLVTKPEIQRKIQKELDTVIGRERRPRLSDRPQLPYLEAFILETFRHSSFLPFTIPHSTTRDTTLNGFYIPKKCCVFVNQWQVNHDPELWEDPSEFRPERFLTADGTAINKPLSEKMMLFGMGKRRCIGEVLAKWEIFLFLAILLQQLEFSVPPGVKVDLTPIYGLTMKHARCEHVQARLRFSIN
Sequence of Cytochrome P450 3A4 (Homo sapiens) (P08684 whole entry, looked up): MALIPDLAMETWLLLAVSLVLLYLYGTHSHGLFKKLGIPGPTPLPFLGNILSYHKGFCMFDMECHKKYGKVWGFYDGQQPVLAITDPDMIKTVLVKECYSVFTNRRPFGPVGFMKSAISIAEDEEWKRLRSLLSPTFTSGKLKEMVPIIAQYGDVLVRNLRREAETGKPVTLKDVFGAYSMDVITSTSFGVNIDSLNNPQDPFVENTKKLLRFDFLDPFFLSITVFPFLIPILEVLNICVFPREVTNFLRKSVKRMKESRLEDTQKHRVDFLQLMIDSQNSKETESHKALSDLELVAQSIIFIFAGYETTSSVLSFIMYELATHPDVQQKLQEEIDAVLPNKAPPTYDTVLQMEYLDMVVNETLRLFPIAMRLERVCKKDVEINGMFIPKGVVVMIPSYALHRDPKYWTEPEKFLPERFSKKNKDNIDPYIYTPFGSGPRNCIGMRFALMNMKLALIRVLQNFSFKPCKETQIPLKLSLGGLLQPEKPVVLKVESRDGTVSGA
Sequence of Glucocorticoid receptor (Homo sapiens) (P04150 whole entry, looked up, the tested form may be a part): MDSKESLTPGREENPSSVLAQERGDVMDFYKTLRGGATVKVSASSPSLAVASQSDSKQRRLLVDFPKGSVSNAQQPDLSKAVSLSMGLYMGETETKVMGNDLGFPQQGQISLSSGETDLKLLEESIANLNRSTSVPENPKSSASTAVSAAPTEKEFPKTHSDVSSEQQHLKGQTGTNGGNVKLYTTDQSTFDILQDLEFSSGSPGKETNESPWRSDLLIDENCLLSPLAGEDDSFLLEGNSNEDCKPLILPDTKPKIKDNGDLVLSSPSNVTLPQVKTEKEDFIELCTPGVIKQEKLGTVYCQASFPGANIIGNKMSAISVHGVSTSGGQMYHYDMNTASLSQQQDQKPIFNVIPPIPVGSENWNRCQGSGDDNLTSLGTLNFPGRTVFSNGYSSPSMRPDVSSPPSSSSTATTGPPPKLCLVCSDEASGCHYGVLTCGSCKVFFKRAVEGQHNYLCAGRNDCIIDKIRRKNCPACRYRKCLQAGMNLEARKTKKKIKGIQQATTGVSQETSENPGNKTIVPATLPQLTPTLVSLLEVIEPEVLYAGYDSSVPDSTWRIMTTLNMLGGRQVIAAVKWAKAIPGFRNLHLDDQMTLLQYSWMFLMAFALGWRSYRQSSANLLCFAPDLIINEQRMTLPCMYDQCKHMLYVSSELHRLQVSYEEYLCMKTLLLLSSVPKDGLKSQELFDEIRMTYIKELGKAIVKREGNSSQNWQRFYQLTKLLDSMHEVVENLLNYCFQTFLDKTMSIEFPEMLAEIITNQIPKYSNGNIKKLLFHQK
Sequence of 3',5'-cyclic-AMP phosphodiesterase 4B (Homo sapiens) (Q07343 whole entry, looked up): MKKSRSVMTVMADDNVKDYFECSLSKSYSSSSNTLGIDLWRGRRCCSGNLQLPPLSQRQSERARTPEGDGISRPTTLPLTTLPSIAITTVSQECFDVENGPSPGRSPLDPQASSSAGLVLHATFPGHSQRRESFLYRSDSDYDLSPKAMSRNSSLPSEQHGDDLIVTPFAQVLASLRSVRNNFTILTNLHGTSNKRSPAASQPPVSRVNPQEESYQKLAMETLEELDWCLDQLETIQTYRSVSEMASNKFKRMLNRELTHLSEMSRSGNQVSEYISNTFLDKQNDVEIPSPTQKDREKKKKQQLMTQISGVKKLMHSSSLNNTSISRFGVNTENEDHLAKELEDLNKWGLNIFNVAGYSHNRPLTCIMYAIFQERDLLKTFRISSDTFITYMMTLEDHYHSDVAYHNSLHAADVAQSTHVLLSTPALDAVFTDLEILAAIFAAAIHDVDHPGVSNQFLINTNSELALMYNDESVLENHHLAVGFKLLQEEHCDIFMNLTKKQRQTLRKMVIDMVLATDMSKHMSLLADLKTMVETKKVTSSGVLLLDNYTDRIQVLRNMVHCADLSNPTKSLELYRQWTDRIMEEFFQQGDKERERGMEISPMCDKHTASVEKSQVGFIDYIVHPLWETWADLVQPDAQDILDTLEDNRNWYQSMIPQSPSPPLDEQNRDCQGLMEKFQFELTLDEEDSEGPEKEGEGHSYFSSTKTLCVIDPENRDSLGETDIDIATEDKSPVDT
Sequence of Ubiquitin carboxyl-terminal hydrolase 1 (Homo sapiens) (O94782 whole entry, looked up): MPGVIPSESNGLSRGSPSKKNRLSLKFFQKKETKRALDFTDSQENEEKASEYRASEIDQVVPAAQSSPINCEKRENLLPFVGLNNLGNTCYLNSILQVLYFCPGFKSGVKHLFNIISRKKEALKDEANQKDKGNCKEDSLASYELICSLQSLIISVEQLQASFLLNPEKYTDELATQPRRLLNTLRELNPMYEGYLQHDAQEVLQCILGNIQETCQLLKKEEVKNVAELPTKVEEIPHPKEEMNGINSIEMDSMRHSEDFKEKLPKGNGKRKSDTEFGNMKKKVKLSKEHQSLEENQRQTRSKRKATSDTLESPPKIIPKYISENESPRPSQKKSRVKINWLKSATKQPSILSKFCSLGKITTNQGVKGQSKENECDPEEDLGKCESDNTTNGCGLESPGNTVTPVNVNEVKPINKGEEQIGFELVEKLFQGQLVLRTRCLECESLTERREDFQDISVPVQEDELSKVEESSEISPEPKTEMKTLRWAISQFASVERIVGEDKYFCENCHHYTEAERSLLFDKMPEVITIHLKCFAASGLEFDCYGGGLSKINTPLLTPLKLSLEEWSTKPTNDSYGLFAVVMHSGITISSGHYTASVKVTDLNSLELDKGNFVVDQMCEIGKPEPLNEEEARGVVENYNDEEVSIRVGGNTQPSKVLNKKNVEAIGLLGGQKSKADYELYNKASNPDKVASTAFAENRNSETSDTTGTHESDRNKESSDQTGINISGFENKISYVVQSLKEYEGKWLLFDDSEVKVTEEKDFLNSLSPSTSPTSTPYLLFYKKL
Sequence of Guanine nucleotide-binding protein G(i) subunit alpha-1 (Homo sapiens) (P63096 whole entry, looked up): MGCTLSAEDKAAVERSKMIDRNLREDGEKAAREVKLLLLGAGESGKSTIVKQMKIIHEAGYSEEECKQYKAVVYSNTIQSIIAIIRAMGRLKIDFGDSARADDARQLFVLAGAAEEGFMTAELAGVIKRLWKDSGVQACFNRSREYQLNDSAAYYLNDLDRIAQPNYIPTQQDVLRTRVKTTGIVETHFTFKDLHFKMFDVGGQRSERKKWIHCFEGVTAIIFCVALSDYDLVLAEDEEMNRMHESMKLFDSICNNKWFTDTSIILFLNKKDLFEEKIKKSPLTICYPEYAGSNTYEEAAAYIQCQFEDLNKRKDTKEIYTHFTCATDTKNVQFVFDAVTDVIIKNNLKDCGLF
Sequence of Cytochrome P450 2D6 (Homo sapiens) (P10635 whole entry, looked up): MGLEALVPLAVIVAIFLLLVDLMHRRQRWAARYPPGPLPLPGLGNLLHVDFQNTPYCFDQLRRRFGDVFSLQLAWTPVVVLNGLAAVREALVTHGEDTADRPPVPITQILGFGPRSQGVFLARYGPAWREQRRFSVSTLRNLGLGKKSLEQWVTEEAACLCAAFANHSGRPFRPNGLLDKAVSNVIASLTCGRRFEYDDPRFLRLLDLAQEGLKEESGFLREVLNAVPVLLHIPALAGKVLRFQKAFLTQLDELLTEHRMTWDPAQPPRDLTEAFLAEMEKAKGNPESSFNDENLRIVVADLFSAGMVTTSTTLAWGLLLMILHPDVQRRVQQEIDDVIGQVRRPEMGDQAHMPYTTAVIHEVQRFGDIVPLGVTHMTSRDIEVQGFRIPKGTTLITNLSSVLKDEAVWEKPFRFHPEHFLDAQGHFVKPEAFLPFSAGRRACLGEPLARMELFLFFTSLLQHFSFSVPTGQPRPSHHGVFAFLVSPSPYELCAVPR

As for `c1ccc(Nc2ncnc3ccc(-c4ccc5c(c4)OCO5)cc23)cc1`, the Potency was > 11.4 µM (inactive) in test [1]; 251 nM (active) in test [2]; > 46 µM (inactive) in [4]; > 46 µM (inactive) in test [5]; 2.51 µM (active) in test [7]; 126 nM (active) in test [9]. Further, in [3] (setting [19]), the activity, negative = inhibition is 8.5% (inactive). For the same molecule, the Potency result in test [6], in test [8] and in [10] was “inactive” throughout. In addition, the outcome in test [11] was inactive. Also, the activity change, negative = inhibition in test [12] (at 57.5 µM (top of the series)) was 5.31% (inactive). For the same molecule, the max response in test [12] (setting [20]) was -12.2%; in test [12] (setting [21]), -7.25%.
Consider `COc1ccc(Oc2ncc3nc(CCc4ccccc4)c(=O)n(C)c3n2)cc1`, for which the Potency in test [1] was > 11.4 µM (inactive); in [4], > 9.22 µM (inactive); in test [5], > 46 µM (inactive). For the same molecule, the activity change, negative = inhibition in [13] (setting [19]) is -17.4% (inactive); in test [14] (setting [19]), 2.43% (inactive); in [12] (at 57.5 µM (top of the series)), -3.44% (inactive). The activity, negative = inhibition in [3] (setting [19]) is -11.3% (inactive). In addition, in [6], the Potency result is “inactive”. The max response in test [12] (setting [20]) is 9.28%; in test [12] (setting [21]), 8.21%.
For the molecule `CN(C)Cc1ccccc1-c1cncnc1NCc1ccccc1`, the Potency in [1] was > 11.4 µM (inactive); in [4], > 46 µM (inactive); in test [5] it was > 46 µM (inactive). Also, the activity change, negative = inhibition in test [13] (setting [19]) was 9.42% (inactive); in [12] (at 57.5 µM (top of the series)), 4.16% (inactive). Moreover, in test [3] (setting [19]), the activity, negative = inhibition is -4.85% (inactive). For the same molecule, the Potency result in [6], in test [15], in test [10] and in test [16] was “inactive” in each case. In addition, the call in [11] was inactive. Further, the max response in test [12] (setting [20]) is 9.37%; in [12] (setting [21]) it was 10.2%.
In the case of `c1ccc2c(Nc3ccncc3)nc(-c3ccoc3)nc2c1`, the Potency in test [1] is 7.37 µM (active); in test [2] it was 158 nM (active); in [4], > 46 µM (inactive); in [5], > 46 µM (inactive); in test [7] it was 1.26 µM (active); in test [16] it was 44.7 µM (active). The activity change, negative = inhibition in [14] (setting [19]) is -19.5% (inactive); in test [12] (at 57.5 µM (top of the series)) it was 14.9% (inactive). Also, the activity, negative = inhibition in test [3] (setting [19]) was 3.23% (inactive). Further, the Potency result in test [6], in test [8] and in test [10] was “inactive” each time. The call in test [11] was inactive. Moreover, the results for the max response in test [12] (setting [20]) and in test [12] (setting [21]) were 5.31% and 22.2%, respectively.
As to `CCCN(CCC)C(=O)[C@@H](CCC(=O)O)NC(=O)c1ccccc1`, the activity change, negative = inhibition in test [13] (at 17.2 µM (top of the series)) is 0.378% (inactive); in [13] (at 38 µM (top of the series)) it was -3.39% (inactive); in [14] (at 17.2 µM (top of the series)), -4.73% (inactive); in test [14] (at 38 µM (top of the series)), -3.22% (inactive); in test [12] (at 25.7 µM (top of the series)), 0.554% (inactive). The Potency result in test [2], in [6], in test [15], in [17] and in test [16] was “inactive” throughout. The activity, negative = inhibition in test [3] (at 17.2 µM (top of the series)) is -4.56% (inactive); in [3] (at 38 µM (top of the series)), -1.87% (inactive); in test [18] (parasite line A) it was 5.79% (inactive); in test [18] (parasite line B), 7.29% (inactive). Also, the Potency in test [4] is > 46 µM (inactive) and > 20.6 µM (inactive); in test [5] it was > 46 µM (inactive) and > 20.6 µM (inactive). Further, the max response in [12] (setting [20]) was determined as 5.84%; in test [12] (setting [21]) it was 4.96%.
For `O=C(Oc1ccccc1)N1CCC2(CCCN(c3ccncc3)C2)CC1`, the Potency in test [1] was > 11.4 µM (inactive); in test [5], > 46 µM (inactive). The activity change, negative = inhibition was 14.2% (inactive) in test [13] (setting [19]), -80.6% (active) in [14] (setting [19]) and 4.64% (inactive) in [12] (at 57.5 µM (top of the series)). Further, in test [3] (setting [19]), the activity, negative = inhibition is 18.8% (inactive). Moreover, the Potency entry in [6] and in test [15] was “inactive” each time. Moreover, the max response in test [12] (setting [20]) turned out to be 1.04%; in test [12] (setting [21]), 10.6%.
